# Screens deposited in PubChem BioAssay by National Center for Advancing Translational Sciences (NCATS).
# Cruzain noTriton = qHTS Assay for Promiscuous and Specific Inhibitors of Cruzain (without detergent) | Cruzipain (Trypanosoma cruzi), P25779 | Potency, µM, inactives show max response, negative = inhibition, most hits filed as inhibitors | AID 1476, 2009 | 200,000 compounds, 2.3% hits | purified cruzain, Z-FR-AMC fluorescence, no detergent;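 note: plate controls were enzyme without inhibitor for no effect and buffer without enzyme for full effect; nearly all actives have a fitted effect of over 40% in size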
# Target sequence (P25779 123-467 limits assumed): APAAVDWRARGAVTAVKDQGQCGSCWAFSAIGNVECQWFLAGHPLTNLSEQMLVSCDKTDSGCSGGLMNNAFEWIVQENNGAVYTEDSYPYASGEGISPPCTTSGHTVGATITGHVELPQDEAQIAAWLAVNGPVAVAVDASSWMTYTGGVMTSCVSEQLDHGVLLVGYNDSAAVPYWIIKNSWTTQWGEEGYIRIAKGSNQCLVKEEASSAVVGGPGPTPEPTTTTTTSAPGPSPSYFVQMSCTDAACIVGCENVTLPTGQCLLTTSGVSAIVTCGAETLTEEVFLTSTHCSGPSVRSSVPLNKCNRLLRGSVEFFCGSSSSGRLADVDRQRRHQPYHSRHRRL
#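 Detergent-free condition (0.00005% Triton X-100) in acetate buffer pH 5.5 with DTT. 1.5 nM enzyme and compound were pre-mixed 15 min, then 2 uM Z-FR-AMC substrate added; reaction progress from fluorescence change between first and third reads (60 s).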
# Cruzain Triton = qHTS Assay for Promiscuous and Specific Inhibitors of Cruzain (with detergent) | Cruzipain (Trypanosoma cruzi), P25779 | purified cruzain, Z-FR-AMC fluorescence, 0.01% Triton | Potency, µM, for inactives: max response, negative = inhibition, actives largely listed as inhibitors | 200,000 compounds, 0.43% hits | AID 1478, 2009;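 note: plate controls were neutral wells for no effect and buffer without enzyme for full effect; nearly all actives have a fitted effect of over 40% in size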
#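 Purified cruzain (1.5 nM final) was preincubated with compounds for 15 min at room temperature in 100 mM sodium acetate pH 5.5, 5 mM DTT, 0.01% Triton X-100. Reaction started with 2 uM Z-FR-AMC; AMC fluorescence change over 60 s gave activity.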
# * hit, by the source's call; ? = inconclusive. Only some compounds are listed: those with a hit (about 2.6% of all), similar ones and a draw of the others. Calls come from the whole dose curve; as a rule, active = well fitted curve in the direction sought with a large enough effect; inconclusive = small, poorly fitted or top-dose-only effect, or another doubt; inactive = no such curve, though single readings can be large; an effect the other way counts as inactive or inconclusive. Potency is the fitted concentration of half-maximal effect.
SMILES,Cruzain noTriton,Cruzain Triton
O=C(COc1ccc(Cl)cc1)NCCc1csc(-c2ccc(F)cc2)n1,4%,-11%
Cc1ccc(-n2c(SCC(=O)Nc3ccc4c(c3)OCCO4)nc3c([nH]c4ccccc43)c2=O)cc1,25µM*,-7%
Cc1ccccc1Nc1nc(-c2sc(NC(=O)c3ccccc3)nc2C)cs1,13µM*,-5%
O=C(Nc1ccc(F)c(Cl)c1)N1CC=C(c2c[nH]c3ccccc23)CC1,0%,-14%
O=C(NCc1ccccn1)c1nn(-c2ccccc2F)nc1CO,-11%,-1%
COc1cccc(Nc2ncc3nc(CCc4ccccc4)c(=O)n(Cc4cccs4)c3n2)c1,4µM*,3%
Cc1sc(NC(=O)CN(C)C2CCCCC2)nc1-c1ccc2c(c1)CCN2S(=O)(=O)c1ccccc1,32µM*,-5%
COC(=O)c1sc2cc(C(F)(F)F)cnc2c1-c1ccccc1,0%,3%
CCOc1ccc(C2=C(C=C(C#N)C#N)C(c3ccccc3)c3ccccc3O2)cc1 (configuration not stated),10µM*,-4%
CS(=O)(=O)N1CCc2cc(-c3csc(NC(=O)C(c4ccccc4)c4ccccc4)n3)ccc21,7.9µM*,2%
Cc1ccc(CN2CCSc3ccc(C(=O)NCCc4ccccc4)cc32)cc1,-28%,-11%
CCOC(=O)c1ccccc1NC(=O)CCc1nc(-c2ccc(C)cc2)no1,5%,-5%
COc1ccc(NS(=O)(=O)c2ccc(N/N=C/c3ccc(N4CCOCC4)cc3)c([N+](=O)[O-])c2)cc1,25µM*,-5%
COc1cccc(NC(=O)C(=O)NCC(c2ccc3c(c2)OCO3)N2CCOCC2)c1 (configuration not stated),-5%,3%
Cc1ccc(C)c(NC(=O)/C(C#N)=C/c2cn(CC(=O)NCc3ccco3)c3ccccc23)c1,7.9µM*,11%
CCCn1c(C)cc(-c2csc(N)n2)c1C,?,-8%
Cc1ccc(NC(=O)/C(=C/c2ccncc2)NC(=O)c2ccccc2)cc1,-8%,-4%
Cc1cccc(NC(=O)c2cc(-c3ccc4c(c3)OCCO4)on2)c1,12%,-1%
Cc1ccc(CNC(=O)CSc2nnc(C)c3c(C)n(-c4ccccc4)nc23)cc1,3%,-5%
O=C(Nc1cc(Cl)cc(Cl)c1)c1ccc(F)c(S(=O)(=O)N2CCCCCC2)c1,11%,2%
Cc1cccc(OCCCC(=O)Nc2ccc(N3CCCCC3)cc2)c1C,20µM*,5%
Cc1cc(Br)c(Cl)cc1NC(=O)CN1C(=O)C2C3CC(c4ccccc4)C(C3)C2C1=O (configuration not stated),13µM*,-6%
Cc1ccc(NC(=O)CSc2nc3n[nH]c(C)c3c(=N)n2-c2ccccc2C)cc1C,8%,-4%
COc1ccccc1NC(=O)C1=C(C)Nc2nc(-c3ccc(N(C)C)cc3)nn2C1c1ccncc1 (configuration not stated),?,-6%
Cc1nc2ccc3nc(NC(=O)c4ccc5c(c4)OCCO5)sc3c2s1,-5%,3%
SMILES,Cruzain noTriton,Cruzain Triton
COCCNC(=O)c1ccc2c(c1)N(Cc1ccc(C(F)(F)F)cc1)C(=O)c1ccccc1S2,?,-11%
COC(=O)c1ccc(C(/C=C/[C@@H](C)C(=O)N(C)C)NC(=O)OCc2ccccc2)cc1 (some centres not stated),13%,-3%
Cn1cc(/C=C2\SC(=S)N(NC(=O)c3ccccc3Cl)C2=O)c2ccccc21,10µM*,-3%
O=C(O)/C(Cc1ccc([N+](=O)[O-])cc1)=N/O,-8%,3%
Cn1c(=O)c2c(nc3n(-c4ccc(O)cc4)c(-c4ccc(Br)cc4)cn23)n(C)c1=O,-3%,4%
Cc1ccc2c(c1)Cc1c(nc(-c3ccc(F)cc3)nc1SCC(=O)N1CCCCC1)O2,-15%,-2%
CCCCN(C)CCNC(=O)c1cc(=O)[nH]c2ccc(S(=O)(=O)N3CCCCCC3)cc12,0%,0%
Cc1ccccc1CNC(=O)Nc1ccc2c(c1)N(C)C(=O)c1ccccc1S2,?,-2%
CCN(CC)c1ccc(NC(=O)/C=C\c2ccccc2Cl)cc1,25µM*,-10%
Cc1ccccc1NC(=O)CSc1nc2c(c(-c3ccco3)c1C#N)CCCC2,7.9µM*,-5%
CCc1nnc(NS(=O)(=O)c2ccc(NC(=S)NC(=O)/C=C/c3ccccc3)cc2)s1,1%,25µM*
COC(=O)CN1C(=O)CSc2ccc(S(=O)(=O)Nc3ccccc3)cc21,-14%,-6%
Cc1ccc(NC(=O)CCCN2C(=O)/C(=C/C=C/c3ccccc3)SC2=S)cc1,32µM*,-7%
O=C(NC(=S)NNS(=O)(=O)c1ccccc1)c1ccc([N+](=O)[O-])cc1,10µM*,?
Clc1nc(Nc2ccccc2)nc(Nc2ccccc2)n1,-8%,-6%
O=C(Nc1nc(-c2cccs2)c(-c2cccs2)s1)C1(c2ccccc2)CC1,10µM*,-1%
COc1cc2c(cc1NC(=O)COC(=O)[C@@H](NC(=O)c1ccccc1)C(C)C)oc1ccccc12,32µM*,-9%
COCCn1c(=O)c(-c2ccccc2)nc2cnc(N3CCN(C)CC3)nc21,?,-23%
O=C(Nc1ccccc1N1CCCCC1)c1ccc(-c2cccc(Cl)c2)o1,-3%,-2%
Cc1ccc(C(=O)Nc2nc(-c3cc(Cl)sc3Cl)cs2)cc1,?,5%
Cc1ccc2[nH]c(=O)c(CN(Cc3cccs3)Cc3nnnn3CC3CCCO3)cc2c1 (configuration not stated),?,1%
Cc1cc(N=Cc2c(O)n(-c3ccc4c(c3)OCO4)c(=O)c3ccccc23)ccn1,-24%,-9%
N#Cc1c(NC(=O)c2ccccc2)sc2c1CCCCC2,-1%,-10%
CSCC[C@H](C=O)NC(=O)[C@H](CC(C)C)NC(=O)[C@H](CC(C)C)NC(C)=O,0.0025µM*,0.0028µM*
NC(=O)c1cc[n+](CC2=C(C(=O)O)N3C(=O)C(NC(=O)C(c4ccccc4)S(=O)(=O)[O-])C3SC2)cc1 (configuration not stated),2%,3%
SMILES,Cruzain noTriton,Cruzain Triton
O=C(Cc1ccccc1)NCCC1=CCCCC1,-9%,1%
O=C(CSc1nnc(-c2cccs2)o1)Oc1ccccc1Cl,-5%,-2%
O=C(CSc1nc(O)cc(=O)n1-c1ccccc1)Nc1ccc2c3c(cccc13)CC2,?,25µM*
CC(C)(C)NC(=O)CSc1nncn1-c1ccccc1,0%,-2%
Clc1ccc(C2=C3CCCCn4c(-c5ccccc5)c[n+](c43)C2)cc1,?,-13%
Cc1ccc(C(=O)c2sc3c(c2N)c(=O)[nH]c(=O)n3CCc2ccccc2)cc1,13µM*,-15%
COc1ccc(-n2c(C)cc(-c3csc(NC(=O)c4ccc(S(=O)(=O)N(C)C)cc4)n3)c2C)cc1,10µM*,-1%
Cc1ccc(C)c(N2CCN(C(=O)CN3C(=O)COc4ccc(S(=O)(=O)N5CCC(C)CC5)cc43)CC2)c1,-8%,-2%
COc1ccc(C2C(C(=O)Nc3cccnc3)=C(C)Nc3nc(SCc4ccccc4)nn32)cc1 (configuration not stated),9%,2%
